Among the data in PubChem BioAssay AID463173 (ICCB-Longwood Screening Facility, Harvard Medical School, 2010) are survival values, retold here.

The whole screen tested about 52,000 compounds, of which about 4,300 (8.3%) were called active. Shown is part of a subset that was picked to be rich in actives. Unmarked numbers belong to inactive results. Cut-off read from the data, not from the text of the source: active = survival mostly below about 52% (no sharp cut-off); inactive = mostly above about 56%.

The experiment has as its system DeltatarO mutant. The experiment in a line: S. aureus survival, RN4220 and DeltatarO strains – OD600, teichoic acid synthesis inhibitors, primary screen (AID 463173). The conditions noted are these: S. aureus RN4220 wild type/DeltatarO growth, OD600, 18 h, active compounds read low, screened at 18.75 µg/mL (by protocol).
Consider `COc1ccc(NC(=O)c2cc(S(=O)(=O)N3CCOCC3)cn2C)cc1Cl`, for which the survival was 108%.

On to `Cc1cc(C)c2c(=O)cc(C(=O)Nc3ccc(S(=O)(=O)N(C)Cc4ccccc4)cc3)oc2c1`, for which the survival is 61%.

Consider `Cc1cccc(NC(=O)CN(C)S(=O)(=O)c2cnc[nH]2)c1C`, for which the survival was 97%.

For the compound `CC(C)=CCC(C)(C)C1OCCN1C(=O)Nc1ccccc1` (stereo unspecified), the survival was 95%.

Regarding `COc1ccccc1C(=O)Nc1nc2n(n1)C(c1ccc(F)cc1)C=C(c1ccc(Cl)cc1)N2` (stereo unspecified), the survival was 49%.

Take `O=C(NCc1ccccc1)c1nn(-c2ccccc2)nc1CO`: the survival was 108%.

`Cc1ccc(-n2ncc3c(Nc4cccc(C)c4C)ncnc32)cc1`: the survival was 94%.

In the case of `O=C(Nc1ccccc1C(F)(F)F)c1noc2c1CCCC2`, the survival was 63%.

As for `CCOC(=O)c1c(-c2ccc(OC)cc2)oc2ccc(OCc3ccc(C(=O)OC)cc3)cc12`, the survival was 48%.

For the compound `CC1CCc2nc3ncn(Cc4ccc(Cl)cc4)c(=O)c3cc2C1` (stereo unspecified), the survival was 85%.

For the compound `CCOC(=O)N1CCC(NC(=O)c2ccc3c(c2)N(Cc2ccccc2)C(=O)c2ccccc2S3=O)CC1` (stereo unspecified), the survival is 57%.

Take `Cc1ccccc1S(=O)Cc1ccc(C(=O)NCc2ccccc2Cl)o1` (stereo unspecified): the survival was 73%.

On to `COc1cc(N2C(=O)CSC23C(=O)N(C)c2ccccc23)cc(OC)c1OC` (stereo unspecified), for which the survival is 66%.

As to `Cc1ccc(CN2c3ccccc3-c3nc(SCC(=O)NCc4ccccc4)ncc3S2(=O)=O)cc1`, the survival is 17% (active).

As to `Cc1ccc(C)c(S(=O)(=O)c2nnn3c2nc(NC2CCCCC2)c2sccc23)c1`, the survival was 40%.

Consider `CCCCC(=O)OC1=C(C(=O)c2ccccc2)N(C)S(=O)(=O)c2ccccc21`, for which the survival was 104%.

`COc1ccc(Cn2c(SCC(=O)NCc3ccccc3)nc3ccccc32)cc1`: the survival is 117%.

Turning to `COc1ccc(CNC(=O)CCc2nc3cccnc3n2Cc2ccccc2)cc1`, the survival is 120%.

For `Cn1c(=O)n(C)c2cc(NS(=O)(=O)c3ccc(C(C)(C)C)cc3)c(NCc3ccccc3)cc21`, the survival is 43% (active).

Consider `COc1ccc(C(=O)Nc2ccccc2-c2nc3ccccc3s2)cc1OC`, for which the survival is 7% (active).

As for `COc1ccc(N(CC(=O)Nc2cc(OC)cc(OC)c2)S(=O)(=O)c2c(C)noc2C)cc1`, the survival is 45% (active).

In the case of `Cc1cc(=O)n(Cc2ccccc2)c2c1c(C)nn2C`, the survival is 20% (active).

For the compound `Cc1ccc(Nc2ncc(C(=O)Nc3ccc(F)cc3F)c3ccccc23)cc1Cl`, the survival is 37% (active).

Turning to `Cc1ccc(NC(=O)CSc2nc(-c3ccco3)nc3cc(=O)[nH]n23)cc1C`, the survival was 135%.

Take `CCCNC(=O)CSc1cn(CC(=O)N2CCCCCC2)c2ccccc12`: the survival was 84%.

`Cc1cccc(-c2nnc(SCC(=O)NC3CCCCC3)o2)c1`: the survival is 82%.

Consider `Cc1ccc(C=N/C(=N\NC(=O)c2ccccc2)c2ccccc2)o1`, for which the survival was 94%.

Regarding `Cn1c(C=Nc2ccc(Cl)cc2)nc2ccccc21`, the survival was 83%.

Consider `Cc1nnc(NC(=O)CSc2nc3c([nH]c4ccccc43)c(=O)n2-c2ccc(Cl)cc2)s1`, for which the survival is 73%.

For `Cc1ccc(C)c(OCCn2cc(C(=O)c3ccco3)c3ccccc32)c1`, the survival was 104%.

For `COc1cccc(CNc2ccc3c(c2)ncn3C)c1OC`, the survival was 122%.

For the compound `CS(=O)(=O)Nc1ccc(-c2nc3ccccc3s2)cc1`, the survival is 48%.

Consider `O=C(NCc1ccccc1Cl)C(=O)NCC(c1ccco1)S(=O)(=O)c1cccs1` (stereo unspecified), for which the survival was 55%.

Consider `CC(C)(C)OC(=O)N1CCC(c2c(C(=O)NCCN3CCc4ccccc4C3)cnn2-c2ccc(F)cc2F)CC1`, for which the survival is 70%.

For `COc1cc(C(=O)Nc2ccc(NC(=O)c3ccc(Br)cc3)cc2)cc(OC)c1OC`, the survival was 75%.

Regarding `COC(=O)c1sc(-c2ccccc2)cc1NC(=O)c1cccc(Cl)c1`, the survival was 34% (active).

For `CN(Cc1ccccc1)Cn1[nH]c(=O)ccc1=O`, the survival was 110%.

Take `Cc1ccc(CNC(=O)Cn2c3ncccc3c(=O)n2-c2ccc(C)cc2)cc1`: the survival was 116%.

With `CCN(CC)S(=O)(=O)c1ccc2c(c1)c(=O)c(C(=O)N1CCN(c3cccc(C)c3)C(C)C1)cn2C` (stereo unspecified), the survival is 78%.

Take `COc1ccccc1NC(=O)Cn1c(=O)n(-c2cccc(Cl)c2)c(=O)c2sc3ccccc3c21`: the survival is 103%.

In the case of `C=Cc1ccc(CSc2nc(-c3ccc(Cl)cc3)nc3c2Cc2c(CO)cnc(C)c2O3)cc1`, the survival is 70%.

Regarding `Cc1ccc(CSC2=Nc3ccccc3C3=NC(CCC(=O)NCc4cccs4)C(=O)N23)cc1` (stereo unspecified), the survival is 94%.

Consider `CCCNC(=O)C1CCN(Cc2cc3ccccc3n2Cc2ccccc2)CC1`, for which the survival is 87%.

For `CC1CCN(C(=O)c2cc(-c3ccc(Cl)cc3)on2)CC1`, the survival is 66%.

For `COc1ccc(C)cc1NC(=O)C1CCN(S(=O)(=O)Cc2ccccc2)CC1`, the survival was 67%.

Turning to `O=C(Cc1ccc(F)cc1)N1CCC(c2nc3c(nnn3Cc3ccc(Cl)cc3)c(=O)[nH]2)CC1`, the survival was 27% (active).

Turning to `CC1CCCN(C(=O)CCS(=O)(=O)c2cc3c(cc2Cl)NC(=O)CO3)C1` (stereo unspecified), the survival is 84%.

With `CC(=O)Nc1ccc(NC(=O)CCSCCc2ccccn2)cc1`, the survival is 135%.

`O=C(NCCC1=CCCCC1)c1ccc2c(c1)N(Cc1ccc(Cl)cc1)C(=O)c1ccccc1S2=O` (stereo unspecified): the survival was 63%.

`Cc1c(Cl)cccc1-c1ccc(C(=O)Nc2ccc3oc(-c4cccnc4)nc3c2)o1`: the survival was 55%.

As to `CCOc1cccc(CNc2ccc(O)cc2)c1OCc1ccccc1Cl`, the survival was 68%.

Take `O=C(N/N=C/c1ccco1)C1CN(S(=O)(=O)c2ccccc2)CCN1S(=O)(=O)c1ccccc1` (stereo unspecified): the survival was 1% (active).

For `O=C(Cn1c(SCCOc2ccccc2)nc2ccccc21)N1CCOCC1`, the survival is 47%.

As for `O=C(NCc1ccccc1F)C(=O)NCC(c1ccco1)S(=O)(=O)c1cccs1` (stereo unspecified), the survival was 25% (active).

For the compound `COc1cccc(C(=O)c2sc(Nc3ccc(F)c(Cl)c3)nc2N)c1`, the survival was 55%.

Regarding `N#Cc1c(-c2cccs2)cc(-c2cccs2)nc1SCc1cccnc1`, the survival is 65%.

In the case of `CCCCNc1nc2c(c(=O)n(Cc3ccc(Cl)c(Cl)c3)c(=O)n2C)n1C`, the survival is -10% (active).

As for `CCC1C=CCC2C(=O)N(CC(=O)NCCC3=CCCCC3)C(=O)C12` (stereo unspecified), the survival is 73%.

For `O=C(c1ccc(Cl)cc1)N1CCCCC1CCN1CCOCC1` (stereo unspecified), the survival is 104%.

For the compound `CCNC(=O)CC1C(=O)N(c2cccc(OC)c2)C(=O)N1Cc1ccc(OC)c(OC)c1` (stereo unspecified), the survival is 80%.

On to `CCCCOC(=O)/C(C#N)=C/c1ccc(-c2ccc(Br)cc2)o1`, for which the survival was 68%.
